# High-throughput results (PubChem)
# Only a selection was taken, and hits are over-represented in it overall.
# Pf Dd2 growth – qHTS Primary assay for Inhibitors of Plasmodium falciparum Dd2 growth in vitro. P. falciparum Dd2 growth, SYBR Green, 72 h. hit rate 4.3% among 120,000. AID 1347417, 2020. Potency, µM (titrated, usually from 28.9 µM), without a hit: at the top dose activity, negative = inhibition, hits mostly inhibitors; active means well fitted inhibition curve with a large enough effect;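 further: plate controls were DMSO vehicle for no effect and reference drug for full effect; nearly all actives have a fitted effect of over 65% in size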
#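 Readout: SYBR Green fluorescence, 485 nm excitation, 535 nm emission, after ~16 h lysis at 37C. Before that, Dd2-infected red cells (2.5% hematocrit) grew 72 h with compound, 29 uM top final concentration.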
# Starred values were filed as active, the others as inactive; i = inactive; [ ] = another dose, or the depositor's remark. Potency means the concentration at half of the fitted maximal effect.
SMILES,Pf Dd2 growth
COc1ccc(-c2nc3cc(C)ccc3cc2CN2CCN(C)C(CCO)C2)cc1 (centres undefined),10µM*
Cc1nc(CN2CCN(C(=O)C(c3ccccc3F)N(C)C)CC2)cs1 (centres undefined),-1%
C[S+](=O)([O-])Nc1cccc(Nc2cnc3ccc(-c4cccc(CO)c4)nn23)c1,-2%[44.1 µM]
Cc1ccc(Cl)cc1N1CCN(C(=O)Cn2cnc3onc(-c4ccc(F)cc4)c3c2=O)CC1,13%[5.79 µM]
CCc1nc(-c2c3n(c(=O)n(Cc4ccc(F)cc4F)c2=O)CCCC3)no1,28%
O=C1CCCN1CCCN1C(=O)[C@H]2CN(Cc3ccccc3)C[C@H]2C1=O,-16%
COc1ccccc1-c1nnc([C@H]2CCN(Cc3ccc(C(=O)O)cc3)C2)o1,i
Cc1nc2ccc(C(=O)N[C@@H]3CCOC[C@H]3Oc3ccccn3)cc2s1,-6%
COC(=O)c1ccc(Cn2c(SCc3ccccc3)nc3ccncc32)cc1,-28%
CC1(c2ccccc2)N(Cc2ncccn2)C(=O)OC12CCN(Cc1cccc(O)c1)CC2 (centres undefined),i
O=C(NCCc1ccccc1)N1CCCCC1c1nc(CCOCC2CC2)no1 (centres undefined),i
Cc1ccc(C(=O)c2cn(Cc3ccccc3F)c3cc4c(cc3c2=O)OCCO4)cc1,-10%
Cc1ccc(C)c(NC(=O)N2C[C@H](c3nc(-c4ccncc4)no3)[C@@H](C)C2)c1,-18%
Cc1ccccc1Cn1c2ccccc2c2cnn(CC(=O)NCc3cccc(Cl)c3)c(=O)c21,-5%
COc1ccc(-n2nc3ccc(NC(=O)COc4ccc(C)c(C)c4)cc3n2)cc1,6%
COCCO[C@H]1C(=O)N(C2CCN(Cc3ccc(C#N)cc3)CC2)[C@H]1c1ccncc1,3%
O=C1c2c(nc(CNCc3cnccn3)n2Cc2ccccc2)NCCN1Cc1cccc(Cl)c1,2.2µM*
Cc1ccc(C2(O)CCN(C(=O)c3ccc4ncccc4c3)CC2)nc1,4µM*
O=C(CC1CCN(C(=O)c2ccc(F)c(F)c2)C1)NCc1ccccc1 (centres undefined),-10%
O=C1CCN(C(=O)C2(c3ccccc3)CC2)CCCC(C(=O)NCc2ccccc2)CCN1 (centres undefined),0.4µM*
N#Cc1cccc(CN2C[C@@H](CO)[C@H](NC(=O)c3ccccc3)C2)c1,-17%
O=[N+]([O-])c1cccc(-c2ncc[nH]2)c1,-12%[76.6 µM]
O=C(c1cccnc1)N1CCC2(COc3ncccc3[S+](=O)([O-])N2)C1 (centres undefined),9%
CNc1ccc(C)cc1C(=O)N1CCC2(CCCN(C)CC2)CC1,10µM*
CCc1ccc2oc(-c3cccc(NC(=O)c4ccc(-c5cccc([N+](=O)[O-])c5)o4)c3)nc2c1,2µM*
SMILES,Pf Dd2 growth
CC(C)Oc1ccc(CNC(=O)c2cc3n(n2)CC(c2ccc(Cl)cc2)OC3)cc1 (centres undefined),i
O=C(Cc1ccc(F)cc1)N1CCC[C@H]1c1nc(-c2ccccc2Cl)no1,i
O=C(c1ccccc1F)N1CCc2n[nH]c(=O)n2CC1,62%
O=[S+]1([O-])NC2(CCN(Cc3ccncc3)C2)CNc2ccccc21 (centres undefined),5%
COc1ccccc1-c1noc(CCC(=O)NCc2snnc2C)n1,-2%
COCCNC(=O)C1N(C(C)C)C(=O)C12CCCCC2 (centres undefined),-7%
CCCOc1ccc(CN2CCc3nc(N(C)C)[nH]c(=O)c3CC2)cc1OC,-26%[5.79 µM]
CC(c1n[nH]c(=O)n1CCc1ccccc1F)n1cccn1 (centres undefined),8%
O=C(c1cccnc1)N1CCC2(CCCCO2)CC1,-20%
COc1cccc(-c2cc(C(=O)Nc3ccc(Br)c(C)c3)[nH]n2)c1,-26%
Cc1noc(C)c1-c1cnc(Nc2cc(F)cc(N3CCOCC3)c2)c2c1CCO2,-6%[44.1 µM]
CCOc1ccc2oc(=O)cc(CN3CCN(C(=O)c4cccc(Cl)c4)CC3)c2c1,i
CCc1noc(-c2cccn3c(CNC(=O)COc4cccc(C)c4)nnc23)n1,-17%
Cc1ccc(C(=O)NC2CCN(c3cnn(C)c(=O)c3)CC2)cc1C,-5%
C[S+](=O)([O-])N1Cc2ccccc2CC2(CCCN(Cc3ccccc3)C2)C1 (centres undefined),-12%
COc1ccc2nc(C[C@@H]3C[C@@H](C(C)C)[C@H](CNCc4ccc(NC(C)=O)cc4)C=C3C)[nH]c2c1,i
COc1ccccc1CCN1CCCC(CN(C)C(=O)CN2C(=O)CNC2=O)C1 (centres undefined),5%
CN1CCN(c2nc3c(c(=O)[nH]2)CCN(Cc2ccc(Cl)cc2F)CC3)CC1,10%[5.79 µM]
CN1CC(=O)N(c2ccccc2)Cc2c(NCc3ccc(F)cc3)ncnc21,-15%
COc1ccc(CC(=O)N2CCc3cc(OC)c(OC)cc3C2COc2cc(C)cc(C)c2)cc1OC (centres undefined),4µM*
CCOc1cc(-c2noc(-c3ncn4c3COC(c3ccc(OC)cc3)C4)n2)ccc1OC (centres undefined),2.5µM*
COCCNc1ncccc1-c1noc([C@@H]2CCCN2C2CCN(C)CC2)n1,-9%[44.1 µM]
COCCN1C(=O)c2cccn2CC1CNC(=O)c1cccc(OC)c1 (centres undefined),-7%
Cc1ccc(-c2nnc(C3CN(C(=O)c4cccs4)CC34CCOCC4)o2)cc1 (centres undefined),-4%
COc1ccc(-c2ccc3nc(-c4cc(C)ccc4F)oc3c2)c(OC)c1OC,4%
SMILES,Pf Dd2 growth
CC1=C[C@@H](CN2CCN(C)CC2)[C@H](C(C)C)C[C@H]1Cc1nnc(C)o1,i
O=C(CCC[C@@H]1[C@H]2CCCN3CCC[C@@H](CN1C(=O)c1ccccc1)[C@@H]23)NCCN1CCCCC1,-13%
Cc1nnc(N2CCC(C(=O)NCCc3ccccc3Cl)CC2)c2nn(-c3ccccc3)c(C)c12,11µM*
O=C(N[C@@H]1CCN(C(=O)c2ccc3cc[nH]c3c2)C[C@H]1O)c1cnccn1,1%
O=C(NCC1CC1)c1cccc(OC2CN(Cc3ccc(F)cc3Cl)C2)c1,11µM*
Cc1noc(C)c1-c1cc2c(cc(-c3ccccc3)n2C)c(-c2cnn(C)c2)n1,-26%[44.1 µM]
O=C(c1ccc(Cl)cc1)N(CC1CCOC1)C1CC1 (centres undefined),i[5.79 µM]
CCCCC(Sc1nc2cc3c(cc2c(=O)n1CCCC(=O)NCc1ccc(OC)cc1)OCO3)C(=O)OCC (centres undefined),7.9µM*
Cc1ccc(NC(=O)C2CCC(CNS(=O)(=O)c3cccc4nsnc34)CC2)c(C)c1 (centres undefined),1%
CCOC(=O)c1c(C)oc2nc(C)nc(NCc3ccc(OC)cc3OC)c12,-1%
Cn1ccc2c(C(=O)NCc3cccnc3)nc(-c3ccc(CO)cc3)cc21,-23%[44.1 µM]
CC(C)(C)OC(=O)N1CC(NCc2cc(F)cc(F)c2)C1,-11%[44.1 µM]
COc1ccc(C(=O)NCC2(COc3cnccn3)C[C@@H](O)[C@@H](O)C2)cc1 (some centres undefined),-4%[44.1 µM]
COc1ccc(-c2nc3c(c(SCC(=O)N(C)c4ccccc4)n2)Cc2cc(C)ccc2O3)cc1,9%
Cc1ccc(NC(=O)C2CCCN(S(=O)(=O)c3cccc4nsnc34)C2)c(C)c1 (centres undefined),-7%
O=C(NC1CCN(c2cc(-c3ccc(Cl)cc3)[nH]n2)C1)c1cccnc1 (centres undefined),i
